Experimental data: PubChem BioAssay (Tox21)
Records with an inconclusive call do not appear. A call without a number means that no potency is given here. The source made the active and inactive calls. Calls follow the shape of the dose curve; as a rule, active = well fitted cell-killing curve with a large enough effect in the repeat runs; inconclusive = weak or mixed curves, or effect the other way; inactive = flat fitted curve, though single readings scatter.

Test: Caspase-3/7 induction in HepG2 cells by small molecules, qHTS cell viability counter screen (AID 1346981); also: nearly all actives have a fitted effect of over 30% in size
Details: CellTiter-Fluor fluorescence, 17 h; series mostly up to 92.4 µM
From the text: U.S. Tox21 Program National Center for Advancing Translational Sciences [NCATS] NIH Chemical Genomics Center [NCGC] U.S. Environmental Protection Agency [EPA] National Institutes of Environmental Health Sciences [NIEHS] National Toxicology Program [NTP] U.S. Food and Drug Administration [FDA] Tox21 Assay Overview: Apoptosis is a process of programmed cell death and plays a central role in the development of multicellular organisms. It is a highly regulated process and induces cell death by activating caspases, which are the members of cysteine aspartic acid-specific protease (caspase) family. Caspases involved in apoptosis are classified by their mechanism of action as initiator caspases (caspase-2, -8, -9 and -10) and executioner caspases (caspase-3, -6, and -7). Inhibition of apoptosis results in number of cancers, autoimmune diseases, inflammatory diseases and viral infection. To identify small molecule compounds that induce apoptosis, a homogeneous, luminescent Caspase-Glo 3/7 assay was used. Wild type HepG2 cells were used to screen Tox21 libraries for identifying caspase-3/7 activity inducers. Also cytotoxicity of the compounds was tested in parallel by measuring the cell viability using CellTiter-Fluor assay system in the same wells.
Tox21 Assay Protocol Summary: HepG2 cells were dispensed at 2,000 per well in 5uL of culture medium into white solid bottom 1536-well plates (Corning Life Sciences, Corning, NY) using a Multidrop Combi (Thermo Scientific, Waltham, MA) dispenser. The assay plates were incubated at 37 C and 5% CO2 for 5hr, and then 23nL of compounds dissolved in DMSO and positive control were transferred using a Pintool station ([…], San Diego, CA). The assay plates were incubated at 37C and 5% CO2 for 17hr. For cytotoxicity read, after 16hr incubation at 37C, 1uL CellTiter-Fluor reagent (Promega Corporation, Madison, WI) was added to each well of the assay plates using Flying Reagent Dispenser (FRD, Aurora Discovery, San Diego, CA). After 1hr incubation at 37C and 5% CO2, the fluorescence signal was quantified using a ViewLux plate reader (PerkinElmer, Shelton, CT).
For `C=CCOc1c(Br)cc(C(C)(C)c2cc(Br)c(OCC=C)c(Br)c2)cc1Br`, the Potency was “inactive”. With `CCNC(=O)/C=C/c1cccc(Br)c1` the Potency was “inactive”. In the case of `CN(C1CCCCC1)S(=O)(=O)c1ccccc1N`, the Potency is reported as “inactive”. For `COc1ccc(NS(=O)(=O)c2ccc(N)cc2)nn1`, the Potency was “inactive”. In the case of `O=S(=O)(O)c1cc(O)ccc1O`, the Potency is reported as “inactive”. With `Cc1ccccc1C` the Potency was “inactive”. With `Cc1nc2n(c(=O)c1CCN1CCC(C(=O)c3ccc(F)cc3)CC1)CCS2` the Potency was “inactive”. For `C=C[Si](C)(C)O[Si](C)(C)C=C`, the Potency was “inactive”. With `CC(C)COC(=O)CC(C(=O)OCC(C)C)S(=O)(=O)O` (stereo not given) the Potency was “inactive”. For `CC(C)(c1ccc(Oc2ccc3c(c2)C(=O)OC3=O)cc1)c1ccc(Oc2ccc3c(c2)C(=O)OC3=O)cc1`, the Potency was “inactive”. In the case of `Cc1ccccc1OCC1CO1` (stereo not given), the Potency is reported as “inactive”. With `NS(=O)(=O)c1ccccc1OC(F)(F)F` the Potency was “inactive”. In the case of `O=C(O)c1ccccc1C(=O)Nc1ccc(S(=O)(=O)Nc2nccs2)cc1`, the Potency is reported as “inactive”. In the case of `CO/N=C(/C(=O)N[C@@H]1C(=O)N2C(C(=O)O)=C(Cn3nnc(C)n3)CS[C@H]12)c1csc(N)n1`, the Potency is reported as “inactive”. In the case of `Cc1cccc(Nc2ccncc2S(=O)(=O)NC(=O)NC(C)C)c1`, the Potency is reported as “inactive”. In the case of `NC(=O)C1(N2CCCCC2)CCN(CCCC(=O)c2ccc(F)cc2)CC1`, the Potency is reported as “inactive”. With `CCS(=O)(=O)CCn1c([N+](=O)[O-])cnc1C` the Potency was “inactive”. In the case of `CCC(CO)CO`, the Potency is reported as “inactive”. With `COc1cc2c3cc1Oc1cc(ccc1O)C[C@@H]1c4c(cc(OC)c(O)c4Oc4ccc(cc4)C[C@@H]3N(C)CC2)CC[N+]1(C)C` the Potency was “inactive”. For `CC(C)CCO`, the Potency was “inactive”. With `CC(C)COC(=O)CCCCC(=O)OCC(C)C` the Potency was “inactive”. For `Cc1ccc(S(=O)(=O)NC(=O)NC2CCCCCCC2)cc1`, the Potency was “inactive”. For `CCCCC(CC)COC(=O)c1ccccc1` (stereo not given), the Potency was “inactive”. For `Cc1nc2ccccc2c(=O)o1`, the Potency was “inactive”. With `SCCSCCS` the Potency was “inactive”. With `Nc1ccc(C(=O)OCC(O)CO)cc1` (stereo not given) the Potency was “inactive”. In the case of `CCCCCC1CCCC(=O)O1` (stereo not given), the Potency is reported as “inactive”. For `CNC(=O)C(c1ccccc1)c1ccccc1`, the Potency was “inactive”. In the case of `O=c1[nH]c(=O)c2ccccc2o1`, the Potency is reported as “inactive”. In the case of `NS(=O)(=O)c1ccc(Cl)c(S(N)(=O)=O)c1`, the Potency is reported as “inactive”. For `C=CCOCC(O)CCl` (stereo not given), the Potency was “inactive”. For `Cc1nc(C)nc(N2C[C@@H](C)N(c3ccnc([C@@H](C)O)n3)[C@@H](C)C2)n1`, the Potency was “inactive”. With `BrC/C=C/CBr` the activity change, negative = cytotoxicity was -3.88% [at 19 µM] (inactive). For `O=C(CN1CCN(Cc2ccc3c(c2)OCO3)CC1)N1c2ccccc2Sc2ccccc21`, the Potency was “inactive”. With `O=C1OC(=O)c2ccccc21` the Potency was “inactive”. In the case of `CCCCCCCCCCC`, the Potency is reported as “inactive”. In the case of `CCOC(=O)CC(CC(=O)OCC)(OC(C)=O)C(=O)OCC`, the Potency is reported as “inactive”. For `NC(=O)NC(=O)Cc1ccccc1`, the Potency was “inactive”. With `C=CCOCC(CO)(COCC=C)COCC=C` the Potency was “inactive”. For `CC(C)=CC(C)(C)C`, the Potency was “inactive”.
